These results are taken from PubChem BioAssay (NCI).

Assay in all cases: NCI-60 one-dose screen, 48 h (100 = growth as untreated, 0 = no growth, -100 = all killed)
Assay [1] deals with SR leukemia. Particulars: 10 µM unless noted.
Assay [2] deals with RPMI-8226 leukemia. Particulars: 10 µM unless noted.
In assay [3] the test system is OVCAR-8 ovarian. The note with it: 10 µM unless noted.
Assay [4] concerns OVCAR-5 ovarian. Particulars: 10 µM unless noted.
Assay [5] has as its system OVCAR-4 ovarian. Particulars: 10 µM unless noted.
Assay [6] relates to SK-OV-3 ovarian. Particulars: 10 µM unless noted.
Assay [7] has as its system IGROV1 ovarian. Particulars: 10 µM unless noted.
Assay [8] deals with OVCAR-3 ovarian. Particulars: 10 µM unless noted.
Assay [9] deals with HS 578T breast. The note with it: 10 µM.
For assay [10], the system named is NCI/ADR-RES ovarian. Particulars: 10 µM unless noted.

Each structure is given as a SMILES string. About 83,000 compounds went through this panel and 20% of them were active in at least one assay; those are over-represented in the sample as a whole.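 How to read the values: 0–100, growth inhibition (40 = 60% inhibited); 0, no net growth; -100 to 0, cell death (-40 = 40% of starting cells died; -100 = all dead).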 A number with no mark means an inactive call. The source made the active and inactive calls. Rule for the calls: active = growth percent below 10; inactive = the rest.

Consider `C=CCC(=O)N[C@H](/C=C/C(=O)O)Cc1ccc(-c2cc(Cl)cc(Cl)c2)cc1`, for which the growth in assay [1] was 82%; in [2], 96.6%; in [3] it was 92.7%; in [4], 92%; in assay [5], 98.6%; in [6], 87.3%. Further, the growth was 114% in assay [7], 108% in [8], 97% in assay [9] and 107% in assay [10].
On to `COC(=O)CC[C@@H](C)[C@H]1CC[C@H]2C3CC[C@@H]4C[C@@H]5CC[C@]4(C)[C@@]3(O5)[C@H](Br)[C@@H](Br)[C@]12C` (stereo not given in full), for which the growth is 82.6% in assay [1]; 88.5% in [2]; 97.8% in [3]; 102% in [4]; 85.5% in [5]; 80.2% in assay [6]. The growth in assay [7] was 103%; in assay [8], 101%; in [9], 112%; in [10] it was 103%.
Consider `COc1cnc2c(c1)C(=O)c1c-2n(CCCN2CCOCC2)c(=O)c2cc(Cl)ccc12`, for which the growth in assay [1] was 7.63% (active); in assay [2], 9.78% (active); in assay [3], 32.8%; in [4], 69.1%; in assay [5], 41.6%; in assay [6] it was 10.7%. For the same molecule, the growth in assay [7] was 43.2%; in assay [8], 25.8%; in [9], 79.2%; in assay [10], 19.2%.
On to `COC(=O)C1CCc2sc3ncnc(Nc4cn[nH]c4C(=O)Nc4ccc(CN5CCN(C)CC5)cc4)c3c21` (stereo not given), for which the growth in assay [1] was -25.7% (active); in assay [2], 8.36% (active); in assay [3], 16.6%; in assay [4], -2.74% (active); in assay [5], 23.5%; in assay [6], 6.43% (active). In addition, the growth was 4.94% (active) in [7], 11.4% in assay [8], -3.1% (active) in assay [9] and 54.4% in assay [10].
Regarding `CNC(=O)c1cc(Oc2ccc3nc(NC(=O)Nc4ccc(Cl)c(C(F)(F)F)c4)sc3c2)ccn1`, the growth was 22.6% in [1]; 61.4% in assay [2]; -11.1% (active) in assay [3]; 30.8% in assay [4]; -34% (active) in [5]; 12.7% in assay [6]. Further, the growth in assay [7] is 56.8%; in assay [8], -61.1% (active); in assay [9], -16.1% (active); in [10] it was 11.4%.
On to `O=C(CNc1nnc(-c2ccc(Cl)cc2)o1)Nc1ccc(-c2nc3ccccc3s2)cc1`, for which the growth in assay [1] was 71.8%; in assay [2] it was 95.4%; in assay [3] it was 103%; in [4], 116%; in assay [5], 103%; in [6], 117%. Besides, the growth in assay [7] is 94.1%; in assay [8], 97.7%; in [9], 96.9%; in assay [10] it was 98.9%.
Take `CCN(CC)CCOc1ccc(/C(=C(\C)c2ccc(Cl)cc2)c2ccc(Cl)cc2)cc1`: the growth in assay [1] was 0.594% (active); in assay [2], 14.5%; in assay [3], 82.7%; in [4], 80.2%; in assay [5] it was 78.8%; in [6], 103%. Further, the growth is 80% in [7], 83% in assay [8], 77.5% in assay [9] and 81.5% in assay [10].
As for `CCCCCC(=O)OCc1ccc(Cl)c(Cl)c1`, the growth in assay [1] was 97.5%; in assay [2] it was 104%; in [3] it was 103%; in assay [4] it was 108%; in assay [5] it was 105%; in assay [6], 107%. In addition, the growth in assay [7] was 106%; in assay [8], 106%; in [9], 103%; in assay [10], 102%.
On to `COc1cnc2c(c1)C(=O)c1c-2n(CCCN2CCC(O)CC2)c(=O)c2cc(Cl)ccc12`, for which the growth in [1] is -16.9% (active); in [2], 8.25% (active); in [3] it was 46.1%; in assay [4], 101%; in assay [5], 70%; in assay [6], 27.8%. For the same molecule, the growth in [7] was 55.6%; in assay [8], 80.9%; in [9] it was 86.7%; in assay [10], 28.3%.
`Cc1cc(N2CCCC2)nc(N(CCCNc2ccnc3cc(Cl)ccc23)Cc2ccc3c(c2)OCO3)n1`: the growth was -36% (active) in assay [1]; -31.2% (active) in assay [2]; -2.12% (active) in assay [3]; -3.2% (active) in [4]; 13.5% in assay [5]; 53.5% in assay [6]. Moreover, the growth was -7.14% (active) in assay [7], -32.8% (active) in assay [8], -32.2% (active) in [9] and 1.74% (active) in [10].
With `CC(=O)OC(C(=O)c1ccccc1)c1ccccc1` (stereo not given), the growth in [1] is 106%; in assay [2] it was 105%; in assay [3], 98%; in assay [4] it was 102%; in [5], 97.8%; in assay [6] it was 94.1%. Besides, the growth in assay [7] was 105%; in assay [8] it was 121%; in assay [9], 125%; in [10], 107%.
Take `Ic1ccccc1-c1ccccc1`: the growth in assay [1] is 102%; in [2], 103%; in [3], 110%; in [4] it was 114%; in assay [5], 109%; in [6], 111%. Also, the growth was 117% in [7], 111% in assay [8], 102% in assay [9] and 110% in assay [10].
For the molecule `O=C(Cn1ccc2ccccc21)Nc1ccc(-c2nc3ccccc3s2)cc1`, the growth was 95.5% in [1]; 100% in assay [2]; 105% in assay [3]; 104% in assay [4]; 103% in assay [5]; 102% in assay [6]. The growth in assay [7] is 73.8%; in assay [8], 102%; in [9], 97.7%; in [10] it was 100%.
Take `N#Cc1c(C(F)(F)F)cc(Nc2ccc3nc(NCCN4CCCC4)oc3c2)n2c1nc1ccccc12`: the growth in assay [1] was 0.701% (active); in assay [2] it was 44.6%; in [3], 65.7%; in assay [4], 137%; in assay [5], 64.2%; in assay [6] it was 89.9%. In addition, the growth in assay [7] is 79.6%; in [8], 91.6%; in assay [9], 100%; in [10], 86.5%.
Regarding `CCC1(/C=N/NC(N)=S)NC(=O)NC1=O` (stereo not given), the growth in assay [1] is 91.1%; in assay [2], 103%; in assay [3], 98.1%; in assay [4], 109%; in [5], 109%; in assay [6], 83.9%. Also, the growth in [7] is 113%; in assay [8], 119%; in assay [9], 104%; in assay [10], 111%.
As for `COc1ccc(CCCc2c3[n+](cc4c(OC)c(OC)ccc24)CCc2cc4c(cc2-3)OCO4)cc1`, the growth is 37.6% in assay [1]; 20.5% in [2]; 48.1% in assay [3]; 86.6% in assay [4]; 54.5% in assay [5]; 77.5% in [6]. Also, the growth in [7] was 53.9%; in assay [8] it was 30%; in assay [9] it was 97.2%; in assay [10], 93.7%.
Take `O=C(Nc1cccc([N+](=O)[O-])c1)c1ccc(Cl)c(Cl)c1`: the growth in assay [1] is 80.7%; in [2] it was 79.1%; in assay [3], 43.5%; in [4], 94.2%; in assay [5], 16.7%; in [6], 53.3%. The growth in assay [7] is 47%; in assay [8] it was 53.8%; in [9] it was 70%; in [10] it was 79%.
With `COc1cc(-c2cc(-c3ccc(Nc4ccnc5cc(Cl)ccc45)cc3)nc(N3CCOCC3)n2)cc(OC)c1OC`, the growth in assay [1] is -10.7% (active); in assay [2], -5.21% (active); in assay [3] it was 9.73% (active); in assay [4], 55.5%; in [5], -48.3% (active); in assay [6], 98.6%. Moreover, the growth in [7] was 1.69% (active); in assay [8] it was -47.7% (active); in [9], 3.06% (active); in assay [10], 9.9% (active).
With `COc1cc(-c2nc(C(=O)Nc3ccc(C)cc3)nn2-c2ccc(F)c(F)c2)cc(OC)c1OC`, the growth in assay [1] was 91.8%; in assay [2] it was 103%; in assay [3] it was 103%; in [4], 117%; in [5], 103%; in assay [6] it was 89.1%. Besides, the growth in [7] was 86.9%; in [8], 107%; in assay [9], 121%; in [10], 93.6%.
Regarding `CCNCCNc1cc(-c2ccc(Cl)c(Cl)c2)c(C#N)c2nc3ccccc3n12`, the growth in assay [1] was -30.9% (active); in [2], -39.2% (active); in assay [3], -66% (active); in assay [4] it was -76% (active); in assay [5], -78.4% (active); in assay [6], -94.1% (active). For the same molecule, the growth in [7] is -70.7% (active); in assay [8], -94% (active); in assay [9], -45.7% (active); in [10], -73.4% (active).
With `Clc1ccc(C(Cn2ccnc2)OCc2ccsc2Cl)c(Cl)c1` (stereo not given), the growth in assay [1] was 17.3%; in assay [2], 37.6%; in assay [3], 57.2%; in assay [4], 68.9%; in assay [5], 52.7%; in [6] it was 70.7%. The growth is 40.9% in [7], 55.7% in [8], 30.8% in assay [9] and 23.1% in assay [10].
For `Cc1ccc(-[n+]2c3cc(N)c(C)cc3nc3cc(C)c(Nc4ccccc4)cc32)cc1`, the growth is -39.1% (active) in assay [1]; -36.5% (active) in [2]; -6.17% (active) in assay [3]; -61.3% (active) in assay [4]; -38.7% (active) in [5]; -90.4% (active) in assay [6]. In addition, the growth was -59.5% (active) in [7], -97.4% (active) in [8], 18.8% in assay [9] and -21.8% (active) in [10].
Take `Cc1sc2c(c1C)c(=O)nc1c(-c3nc(-c4ccccc4)cs3)n[nH]n12`: the growth in assay [1] is 90.5%; in [2] it was 93.8%; in assay [3] it was 99.8%; in [4], 109%; in assay [5], 106%; in [6] it was 89.6%. The growth was 96.9% in assay [7], 96.4% in assay [8], 93.4% in assay [9] and 96.1% in [10].
As to `CSc1nc2ncncc2[nH]1`, the growth in assay [1] was 95.2%; in [2], 201%; in assay [3] it was 104%; in [4], 93.9%; in assay [5], 102%; in assay [6] it was 113%. Besides, the growth in assay [7] is 76.1%; in assay [8] it was 109%; in assay [9], 74.8%; in assay [10], 106%.
For `CCCCCCCC(=O)SCC/C=C/[C@@H]1CC(=O)NCc2cc(ccn2)C2=N[C@@](C)(CS2)C(=O)N[C@@H](C(C)C)C(=O)O1`, the growth in assay [1] was 14.3%; in assay [2] it was 13.6%; in assay [3] it was 6.26% (active); in [4] it was 2.85% (active); in assay [5], 10.9%; in [6], -22.6% (active). Also, the growth is -8.98% (active) in [7], -22.9% (active) in assay [8], -8.43% (active) in assay [9] and 4.18% (active) in [10].
As for `COc1cnc2c(c1)C(=O)c1c-2n(CCCN2CCC(N)CC2)c(=O)c2cc([N+](=O)[O-])ccc12`, the growth in assay [1] is 2.78% (active); in assay [2], 39.6%; in [3], 42.4%; in [4], 119%; in assay [5] it was 60.4%; in assay [6], 30.4%. The growth in assay [7] is 56%; in [8], 79.7%; in assay [9], 81.4%; in [10], 76%.
